Laboratory results published in PubChem BioAssay AID1159580 (chemical genetic matrix, 2015).
The whole screen tested about 5,500 compounds, of which about 2,000 (36%) were called active. Roughly 18% stayed inconclusive and do not appear here. No stated cut-off is given here; in the data, active means normalized growth mostly below about 0.91 (no sharp cut-off); inconclusive means no clear call, values can overlap the other calls; inactive means mostly above about 0.92. This is one part of the list.

Assay: chemical genetic growth profiling, strain panel (AID 1159580);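 further: tested at 20 µM; growth read once vehicle control cultures reached saturation at 30 °C; 1 = growth at the plate median or of vehicle wells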
Conditions: growth OD

Measured: normalized growth

CN(C)CC/C=C1/c2ccccc2COc2ccccc21
inactive: S. cerevisiae deletion strains, locus YKL068W, stronger effect = lower value 1.02 | S. cerevisiae deletion strains, locus YKL085W, strain MDH1 (second series), stronger effect = lower value 1 | S. cerevisiae deletion strains, locus YKL085W, strain MDH1, stronger effect = lower value 1 | S. cerevisiae deletion strains, locus YKL160W, strain elf1, stronger effect = lower value 1.01 | S. cerevisiae deletion strains, locus YKL190W, strain CNB1, stronger effect = lower value 1.02 | S. cerevisiae deletion strains, locus YKR001C, strain vps1, stronger effect = lower value 1 | S. cerevisiae deletion strains, locus YKR026C, strain gcn3, stronger effect = lower value 1.03 | S. cerevisiae deletion strains, locus YKR091W, strain srl3, stronger effect = lower value 1.02 | S. cerevisiae deletion strains, locus YLL001W, strain dnm1, stronger effect = lower value 1.01 | S. cerevisiae deletion strains, locus YLL026W, stronger effect = lower value 1.02 | S. cerevisiae deletion strains, locus YLL041C, strain sdh2, stronger effect = lower value 1.03 | S. cerevisiae deletion strains, locus YLR027C, strain aat2, stronger effect = lower value 1.02 | S. cerevisiae deletion strains, locus YLR039C, strain RIC1, stronger effect = lower value 1.15 | S. cerevisiae deletion strains, locus YLR058C, strain SHM2, stronger effect = lower value 1.01 | S. cerevisiae deletion strains, locus YLR102C, strain apc9, stronger effect = lower value 1.01 | S. cerevisiae deletion strains, locus YLR113W, strain HOG1, stronger effect = lower value 1.09 | S. cerevisiae deletion strains, locus YLR221C, strain rsa3, stronger effect = lower value 1.01 | S. cerevisiae deletion strains, locus YLR258W, strain gsy2, stronger effect = lower value 1.02 | S. cerevisiae deletion strains, locus YLR262C, strain YPT6 (second series), stronger effect = lower value 1.09 | S. cerevisiae deletion strains, locus YLR262C, strain YPT6, stronger effect = lower value 1.14 | S. cerevisiae deletion strains, locus YLR268W, strain sec22, stronger effect = lower value 1.02 | S. cerevisiae deletion strains, locus YLR320W, strain mms22, stronger effect = lower value 1.01 | S. cerevisiae deletion strains, locus YLR330W, strain CHS5, stronger effect = lower value 1.01 | S. cerevisiae deletion strains, locus YLR342W, strain FKS1 (second series), stronger effect = lower value 1 | S. cerevisiae deletion strains, locus YLR342W, strain FKS1, stronger effect = lower value 1.01 | S. cerevisiae deletion strains, locus YLR357W, strain rsc2, stronger effect = lower value 1.02 | S. cerevisiae deletion strains, locus YLR370C, strain arc18, stronger effect = lower value 1.02 | S. cerevisiae deletion strains, locus YLR371W, strain rom2, stronger effect = lower value 1.01 | S. cerevisiae deletion strains, locus YLR384C, strain iki3, stronger effect = lower value 1.03 | S. cerevisiae deletion strains, locus YLR418C, strain cdc73, stronger effect = lower value 0.996 | S. cerevisiae deletion strains, locus YML016C, strain PPZ1, stronger effect = lower value 1 | S. cerevisiae deletion strains, locus YML032C, strain rad52, stronger effect = lower value 1.02 | S. cerevisiae deletion strains, locus YML120C, strain ndi1, stronger effect = lower value 1.04 | S. cerevisiae deletion strains, locus YML124C, strain tub3, stronger effect = lower value 1.02 | S. cerevisiae deletion strains, locus YMR058W, strain fet3, stronger effect = lower value 1.01 | S. cerevisiae deletion strains, locus YMR078C, strain ctf18, stronger effect = lower value 1.03 | S. cerevisiae deletion strains, locus YMR125W, strain sto1, stronger effect = lower value 1.02 | S. cerevisiae deletion strains, locus YMR129W, stronger effect = lower value 1.02 | S. cerevisiae deletion strains, locus YMR205C, strain PFK2, stronger effect = lower value 1.04 | S. cerevisiae deletion strains, locus YMR223W, strain ubp8, stronger effect = lower value 1.03 | S. cerevisiae deletion strains, locus YMR231W, strain pep5, stronger effect = lower value 1.03 | S. cerevisiae deletion strains, locus YMR263W, strain SAP30, stronger effect = lower value 1 | S. cerevisiae deletion strains, locus YMR307W, strain GAS1, stronger effect = lower value 1.05 | S. cerevisiae deletion strains, locus YNL067W, strain RPL9B, stronger effect = lower value 1.01 | S. cerevisiae deletion strains, locus YNL071W, strain lat1, stronger effect = lower value 1.02 | S. cerevisiae deletion strains, locus YNL128W, strain TEP1, stronger effect = lower value 1.01 | S. cerevisiae deletion strains, locus YNL153C, strain GIM3, stronger effect = lower value 0.997 | S. cerevisiae deletion strains, locus YNL183C, strain NPR1, stronger effect = lower value 0.989 | S. cerevisiae deletion strains, locus YNL209W, strain ssb2, stronger effect = lower value 0.985 | S. cerevisiae deletion strains, locus YNL233W, strain BNI4, stronger effect = lower value 1.01 | S. cerevisiae deletion strains, locus YNL248C, strain rpa49, stronger effect = lower value 1.01 | S. cerevisiae deletion strains, locus YNL250W, strain rad50, stronger effect = lower value 1.04 | S. cerevisiae deletion strains, locus YNL271C, strain bni1, stronger effect = lower value 1.01 | S. cerevisiae deletion strains, locus YNL298W, strain CLA4, stronger effect = lower value 1.02 | S. cerevisiae deletion strains, locus YNL307C, strain MCK1, stronger effect = lower value 1.03 | S. cerevisiae deletion strains, locus YNL322C, strain KRE1 (second series), stronger effect = lower value 1.02 | S. cerevisiae deletion strains, locus YNL322C, strain KRE1, stronger effect = lower value 1.02 | S. cerevisiae deletion strains, locus YNR049C, strain mso1, stronger effect = lower value 1.02 | S. cerevisiae deletion strains, locus YNR052C, strain pop2, stronger effect = lower value 1.02 | S. cerevisiae deletion strains, locus YOL006C, strain TOP1, stronger effect = lower value 0.974 | S. cerevisiae deletion strains, locus YOL012C, strain htz1 1.18 | S. cerevisiae deletion strains, locus YOL147C, strain pex11, stronger effect = lower value 1.01 | S. cerevisiae deletion strains, locus YOR001W, strain rrp6, stronger effect = lower value 1.02 | S. cerevisiae deletion strains, locus YOR061W, strain CKA2, stronger effect = lower value 1 | S. cerevisiae deletion strains, locus YOR069W, strain VPS5, stronger effect = lower value 1.01 | S. cerevisiae deletion strains, locus YOR070C, strain gyp1, stronger effect = lower value 1.02 | S. cerevisiae deletion strains, locus YOR080W, strain dia2, stronger effect = lower value 1.03 | S. cerevisiae deletion strains, locus YOR083W, strain WHI5, stronger effect = lower value 0.99 | S. cerevisiae deletion strains, locus YOR106W, strain vam3, stronger effect = lower value 1.02 | S. cerevisiae deletion strains, locus YOR136W, strain idh2, stronger effect = lower value 1.03 | S. cerevisiae deletion strains, locus YOR144C, strain elg1, stronger effect = lower value 1.01 | S. cerevisiae deletion strains, locus YOR184W, strain ser1, stronger effect = lower value 1.05 | S. cerevisiae deletion strains, locus YOR231W, strain MKK1, stronger effect = lower value 1.07 | S. cerevisiae deletion strains, locus YOR265W, strain rbl2, stronger effect = lower value 1.03 | S. cerevisiae deletion strains, locus YOR270C, strain vph1, stronger effect = lower value 1.02 | S. cerevisiae deletion strains, locus YOR290C, strain snf2, stronger effect = lower value 1.01 | S. cerevisiae deletion strains, locus YOR316C, strain cot1, stronger effect = lower value 1.01 | S. cerevisiae deletion strains, locus YPL051W, strain arl3, stronger effect = lower value 1.01 | S. cerevisiae deletion strains, locus YPL055C, strain LGE1, stronger effect = lower value 0.981 | S. cerevisiae deletion strains, locus YPL078C, strain atp4, stronger effect = lower value 1.02 | S. cerevisiae deletion strains, locus YPL106C, strain sse1, stronger effect = lower value 1.02 | S. cerevisiae deletion strains, locus YPL240C, strain hsp82, stronger effect = lower value 1.02 | S. cerevisiae deletion strains, locus YPL241C, strain CIN2, stronger effect = lower value 1.01 | S. cerevisiae deletion strains, locus YPL256C, strain CLN2, stronger effect = lower value 1.04 | S. cerevisiae deletion strains, locus YPR119W, strain clb2, stronger effect = lower value 1.01 | S. cerevisiae deletion strains, locus YPR141C, strain kar3, stronger effect = lower value 1.01 | S. cerevisiae deletion strains, locus YPR163C, strain tif3, stronger effect = lower value 1.01 | S. cerevisiae deletion strains, locus YPR167C, strain met16, stronger effect = lower value 1.02 | S. cerevisiae deletion strains, strain wtn01, stronger effect = lower value 1.03 | S. cerevisiae strains, strain wild type, stronger effect = lower value 1.01
